The nature of test [1]: Cell Viability - SK-N-SH (AID 435).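 Note: potency is the fitted concentration of half-maximal effect; compound exposure lasted 40 h at 37 °C.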 Particulars: SK-N-SH neuroblastoma cell viability qHTS. In outline: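 CellTiter-Glo ATP luminescence, 20 min RT read; cells pre-plated 5 hr, compound 40 hr at 37 °C, 1500 cells/well, complete medium. Normalized DMSO = 0, 100 uM tamoxifen = 100% inhibition; Hill-fit AC50.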
For orientation: qHTS replaces the single test concentration by a dilution series.

A short description of test [2]: MultiTox-Fluor Cytotoxicity Assay - LYMP1-001 - Live Cells (AID 947; active = well fitted curve in the direction sought with a large enough effect; an effect the other way counts as inactive or inconclusive;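 note: 0% = DMSO only and full inhibition = tetraoctylammonium bromide control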). Particulars: LYMP1-001 lymphoblastoid cells, live-cell protease fluorescence viability; series mostly up to 92.2 µM.
For test [3], the target named is Peroxisome proliferator-activated receptor delta (Homo sapiens) (UniProt Q03181). As to the kind of experiment: qHTS assay for small molecule agonists of peroxisome proliferator-activated receptor delta signaling (AID 588534).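 Note: 0% = DMSO basal wells and 100% = positive control agonist at 10 µM.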 Particulars: HEK293T PPARdelta-UAS-bla, beta-lactamase ratio, 18 h; series mostly up to 76.7 µM. In outline: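 Reporter cells were plated and held 5 hrs at 37 C before compounds were added. After 18 hrs at 37 C, CCF4 dye was loaded for 2 hrs at RT and fluorescence measured.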
Peroxisome proliferator-activated receptor delta (Homo sapiens), sequence (Q03181 whole entry, looked up): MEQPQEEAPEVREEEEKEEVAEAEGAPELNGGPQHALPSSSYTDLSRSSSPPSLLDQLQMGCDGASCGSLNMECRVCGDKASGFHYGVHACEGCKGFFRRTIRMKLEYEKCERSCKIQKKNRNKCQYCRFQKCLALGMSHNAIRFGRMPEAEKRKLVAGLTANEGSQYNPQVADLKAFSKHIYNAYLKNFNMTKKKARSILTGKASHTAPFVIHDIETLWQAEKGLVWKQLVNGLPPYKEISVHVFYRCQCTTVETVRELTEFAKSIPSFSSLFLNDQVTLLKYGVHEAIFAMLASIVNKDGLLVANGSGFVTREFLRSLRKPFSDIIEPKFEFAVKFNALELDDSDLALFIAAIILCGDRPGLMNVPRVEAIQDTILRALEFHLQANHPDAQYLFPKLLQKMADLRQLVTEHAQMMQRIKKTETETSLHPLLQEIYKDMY

Test [4] can be described thus: qHTS assay for small molecule antagonists of peroxisome proliferator-activated receptor delta signaling (AID 588535; active = well fitted inhibition curve with a large enough effect in the signal ratio, with a control signal flat, not every such curve was filed as active; the % refers to the signal ratio;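 for max response: cells co-treated with a PPAR-delta agonist as stimulator during compound exposure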). The conditions noted are these: HEK293T PPARd-UAS-bla, beta-lactamase FRET ratio, 18 h; 460 nm channel. In outline: (§1)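 Cells were seeded at 4000 per well in assay medium containing 2% charcoal/dextran FBS and held 5 hrs at 37 C. Compounds were then added for 18 hrs. CCF4 substrate was applied for 2 hrs at room temperature before fluorescence reading.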

In test [5] the target is Peroxisome proliferator-activated receptor delta (Homo sapiens) (UniProt Q03181). Described as above. The conditions noted are these: HEK293T PPARd-UAS-bla, beta-lactamase FRET ratio, 18 h; series mostly up to 76.7 µM. In outline:
as §1

Test [6] concerns the target Peroxisome proliferator-activated receptor gamma (Homo sapiens) (UniProt P37231). Kind of test: qHTS assay for small molecule antagonists of peroxisome proliferator-activated receptor gamma signaling (AID 588537; active = well fitted inhibition curve with a large enough effect in the signal ratio, with a control signal flat, not every such curve was filed as active; the % refers to the signal ratio;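 note: reporter cells co-stimulated with 50 nM rosiglitazone agonist during compound treatment; % of control where 0% means no effect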). Particulars: HEK293 PPARg-UAS-bla, beta-lactamase ratio, antagonist mode; series mostly up to 76.8 µM. In outline: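 Step one: plate 3000 HEK293 UAS-bla cells per well in medium with 1% stripped serum and hold 6-6.5 h at 37 C. Step two: add compound and 50 nM agonist for 16 h. Step three: CCF4 loading, fluorescence read.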

Test [7] concerns the target Vitamin D3 receptor (Homo sapiens) (UniProt P11473). As to the kind of experiment: qHTS assay for small molecule antagonists of vitamin D receptor signaling (AID 588541).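 Note: receptor activated by calcitriol during compound treatment; % is set by controls: 0 for no effect and ±100 for the full control effect.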 The conditions noted are these: HEK293T VDR-UAS-bla, beta-lactamase ratio, antagonist mode; series mostly up to 76.7 µM. In outline:
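VDR-UAS-bla HEK293T cells in 2% charcoal-stripped FBS were stimulated with 1-alpha,25-dihydroxyvitamin D3 (3 nM final) plus compound for 16 h at 37 C. The beta-lactamase CCF4 readout was normalized to 50 nM agonist and DMSO, and Hill fits gave IC50.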

Test [8] deals with Thyroid hormone receptor beta (Homo sapiens) (UniProt P10828). Kind of test: qHTS assay for small molecule antagonists of thyroid hormone receptor beta signaling (AID 588547; active = well fitted inhibition curve with a large enough effect in the signal ratio, with a control signal flat, not every such curve was filed as active; the % refers to the signal ratio;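 note: cells stimulated with 0.4 nM T3 agonist during compound exposure; % is set by controls: 0 for no effect and ±100 for the full control effect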). The conditions noted are these: TR-UAS-bla HEK293, beta-lactamase ratio, antagonist mode, 18 h. In outline: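 TR-UAS-bla GripTite HEK293 cells in 2% charcoal/dextran FBS medium; compounds 0.59 nM to 92 uM with T3 at 0.4nM final, 18 h at 37 C. Beta-lactamase read by CCF4 fluorescence (460/530 nm); Hill fits gave IC50 and efficacy.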
Thyroid hormone receptor beta (Homo sapiens), sequence (P10828 whole entry, looked up): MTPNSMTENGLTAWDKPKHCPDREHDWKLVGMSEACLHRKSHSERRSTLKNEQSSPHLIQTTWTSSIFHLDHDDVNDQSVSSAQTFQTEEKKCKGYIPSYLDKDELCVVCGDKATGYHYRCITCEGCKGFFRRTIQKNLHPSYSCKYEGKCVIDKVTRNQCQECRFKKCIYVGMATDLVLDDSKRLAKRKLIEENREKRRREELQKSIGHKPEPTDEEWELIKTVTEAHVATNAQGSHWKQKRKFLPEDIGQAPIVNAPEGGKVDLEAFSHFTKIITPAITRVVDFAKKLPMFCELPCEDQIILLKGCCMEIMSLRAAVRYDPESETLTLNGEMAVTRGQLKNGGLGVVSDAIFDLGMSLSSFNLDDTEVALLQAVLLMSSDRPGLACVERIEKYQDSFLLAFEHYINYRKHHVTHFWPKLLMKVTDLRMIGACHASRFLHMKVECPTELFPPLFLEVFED

The nature of test [9]: qHTS assay for small molecule agonists of the antioxidant response element (ARE) signaling pathway (AID 651741; active = well fitted activation curve with a large enough effect in the signal ratio; the % refers to the signal ratio; note: % of control where 0% means no effect). Particulars: HepG2 ARE-bla reporter, beta-lactamase FRET ratio, 16 h; series mostly up to 96 µM. In outline:
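HepG2 ARE-bla cells plated at 2,000 cells/well and incubated 5 h at 37 C/5% CO2 received 23 nL compound in DMSO. After 16 h at 37 C, LiveBLAzer B/G FRET substrate was applied for 2 h at room temperature and fluorescence read.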

The nature of test [10]: qHTS assay for small molecule activators of the nuclear factor-kappa B (NF-kB) signaling pathway (AID 651749; active = well fitted activation curve with a large enough effect in the signal ratio; the % refers to the signal ratio; note: % of control where 0% means no effect). Particulars: NF-kB-bla ME-180 cells, beta-lactamase FRET ratio, 16 h; stronger effect = higher value. In outline:
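Incubation lasted 16 hr at 37C in 5% CO2 after 23 nL compound addition to ME-180 NF-kB-bla cells. Activation appears as beta-lactamase-mediated FRET loss.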

Test [11] in a line: qHTS assay for small molecule disruptors of the mitochondrial membrane potential - 1 hr assay (AID 651754). Note: % is set by controls: 0 for no effect and ±100 for the full control effect; nearly all actives have a fitted effect of over 35% in size. The conditions noted are these: series mostly up to 92.2 µM. In outline:
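Steps: seed HepG2 cells and let attach overnight; pin-transfer compound or vehicle; incubate 1 hr at 37C; add Mito-MPS dye for 30 min; read two-channel fluorescence for monomer and aggregate forms.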

Test [12] deals with Nuclear receptor ROR-gamma (Homo sapiens) (UniProt P51449). As to the kind of experiment: qHTS assay for small molecule antagonists of the retinoid-related orphan receptor gamma (ROR-gamma) signaling pathway (AID 651802; active = well fitted curve in the direction sought with a large enough effect; an effect the other way counts as inactive or inconclusive;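 note: CHO cells with doxycycline-induced ROR-gamma expression; luciferase reporter luminescence driven by ROR response element; % is set by controls: 0 for no effect and ±100 for the full control effect; nearly all actives have a fitted effect of over 60% in size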). The conditions noted are these: ROR-gamma antagonist cell reporter assay; series mostly up to 92.2 µM. In outline: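 Antagonism is scored as a fall in luminescence from a RORE-luciferase reporter in CHO cells expressing ROR under a TET-inducible promoter, measured 16hr after doxycycline induction in the presence of compound.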
Nuclear receptor ROR-gamma (Homo sapiens), sequence (P51449 whole entry, looked up): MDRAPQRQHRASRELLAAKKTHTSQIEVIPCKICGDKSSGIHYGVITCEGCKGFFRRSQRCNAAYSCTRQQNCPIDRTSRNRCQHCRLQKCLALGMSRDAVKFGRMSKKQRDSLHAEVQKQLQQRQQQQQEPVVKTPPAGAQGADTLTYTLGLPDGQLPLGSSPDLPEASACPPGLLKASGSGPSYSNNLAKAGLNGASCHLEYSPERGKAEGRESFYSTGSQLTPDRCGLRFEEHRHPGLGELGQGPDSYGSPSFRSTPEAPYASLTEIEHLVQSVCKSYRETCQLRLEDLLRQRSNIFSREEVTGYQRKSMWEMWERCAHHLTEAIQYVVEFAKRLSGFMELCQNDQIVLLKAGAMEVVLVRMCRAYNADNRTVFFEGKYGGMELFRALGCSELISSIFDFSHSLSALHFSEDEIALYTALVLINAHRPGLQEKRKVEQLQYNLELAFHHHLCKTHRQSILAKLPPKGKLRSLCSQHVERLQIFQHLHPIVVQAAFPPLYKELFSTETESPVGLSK

Test [13] is described as follows: Cell Viability - NIH 3T3 (AID 541; active = well fitted curve in the direction sought with a large enough effect; an effect the other way counts as inactive or inconclusive;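 note: cells exposed to compound for 40 hours; plate controls were DMSO alone for no effect and tamoxifen positive control for full effect; nearly all actives have a fitted effect of over 25% in size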). The conditions noted are these: NIH 3T3 cell viability, qHTS; activity change, negative = cytotoxicity: at 92.2 µM (top of the series). In outline: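 AC50 values reflect concentration-dependent loss of intracellular ATP in NIH 3T3 cells after 40 hr treatment in complete culture medium, quantified by luciferase-based luminescence.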

Test [14] concerns the target Estrogen receptor (Homo sapiens) (UniProt P03372). As to the kind of experiment: qHTS assay for small molecule antagonists of estrogen receptor alpha signaling (AID 588513; active = well fitted curve in the direction sought with a large enough effect in the signal ratio, with a control signal flat, not every such curve was filed as active; the % refers to the signal ratio; note: % is set by controls: 0 for no effect and ±100 for the full control effect). The conditions noted are these: ER-alpha-UAS-bla HEK293, beta-lactamase ratio, antagonist mode; series mostly up to 76.9 µM. In outline:
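Beta-lactamase reporter, antagonist mode, HEK 293 GripTite cells; 0.5nM E2 stimulus, 18 h, 37 C; CCF4 dye 2 h RT; fluorescence. IC50 and efficacy from Hill fits, normalized to E2 and DMSO.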

For test [15] the target is unchanged. As to the kind of experiment: qHTS assay for small molecule agonists of estrogen receptor alpha signaling (AID 588514).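 Note: 0% = vehicle only and 100% = reference agonist; nearly all actives have a fitted effect of over 70% in size.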 Particulars: ER-alpha-UAS-bla HEK293, beta-lactamase ratio, 18 h; series mostly up to 76.8 µM. In outline: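 Reporter-gene assay. […] controls beta-lactamase in HEK 293 GripTite cells; after 18 hrs with compound, CCF4 substrate is added for 2 hrs and fluorescence is read.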

For test [16], the target named is Glucocorticoid receptor (Homo sapiens) (UniProt P04150). As to the kind of experiment: qHTS assay for small molecule agonists of glucocorticoid receptor signaling (AID 588532; active = well fitted curve in the direction sought with a large enough effect in the signal ratio, with a control signal flat; the % refers to the signal ratio;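 note: 100% = dexamethasone at 0.1 µM and 0% = DMSO only wells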). The conditions noted are these: HeLa MMTV-bla, beta-lactamase ratio, agonist, 18 h; stronger effect = higher value; percent of dexamethasone control, DMSO zero. In outline: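 Cells were plated and rested 3-5 h at 37 C, compounds were added in titration and incubated 18 h, then CCF4 substrate was loaded for 2 h at RT before reading blue/green fluorescence. EC50 came from Hill-equation fitting.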
Glucocorticoid receptor (Homo sapiens), sequence (P04150 whole entry, looked up): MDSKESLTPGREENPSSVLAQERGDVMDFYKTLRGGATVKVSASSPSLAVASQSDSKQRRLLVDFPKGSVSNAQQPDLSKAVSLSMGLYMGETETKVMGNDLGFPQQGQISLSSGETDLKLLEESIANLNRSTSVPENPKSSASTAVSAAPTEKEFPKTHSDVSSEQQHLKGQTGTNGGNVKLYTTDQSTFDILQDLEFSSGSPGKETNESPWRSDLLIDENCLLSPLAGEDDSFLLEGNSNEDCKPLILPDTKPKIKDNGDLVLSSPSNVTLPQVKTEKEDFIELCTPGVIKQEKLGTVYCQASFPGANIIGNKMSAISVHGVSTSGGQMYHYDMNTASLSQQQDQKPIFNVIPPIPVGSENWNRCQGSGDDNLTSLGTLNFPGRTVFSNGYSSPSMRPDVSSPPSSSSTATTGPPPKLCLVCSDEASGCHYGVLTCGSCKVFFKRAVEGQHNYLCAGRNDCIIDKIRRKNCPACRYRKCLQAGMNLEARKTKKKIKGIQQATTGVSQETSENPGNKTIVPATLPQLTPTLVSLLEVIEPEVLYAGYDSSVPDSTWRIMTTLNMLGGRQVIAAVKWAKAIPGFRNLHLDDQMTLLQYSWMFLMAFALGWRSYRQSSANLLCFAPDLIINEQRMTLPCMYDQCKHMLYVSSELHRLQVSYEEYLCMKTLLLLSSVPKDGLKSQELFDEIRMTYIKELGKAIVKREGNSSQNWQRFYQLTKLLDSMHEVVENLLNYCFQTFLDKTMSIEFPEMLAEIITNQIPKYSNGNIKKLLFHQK

Test [17] can be described thus: qHTS assay for small molecule disruptors of the mitochondrial membrane potential - 5 hr assay (AID 651755). Note: % is set by controls: 0 for no effect and ±100 for the full control effect; nearly all actives have a fitted effect of over 40% in size. Particulars: JC-1-type ratio dye; series mostly up to 92.2 µM. In outline: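 HepG2 cells (2,000/well), attached overnight, exposed to compound 5 hr at 37C, then Mito-MPS dye 30 min. Fluorescence read for monomers (490/535 nm) and aggregates (540/590 nm).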

A short description of test [18]: qHTS assay for small molecule agonists of the antioxidant response element (ARE) signaling pathway measured by Nrf2-dependant transcriptional activity (AID 720636; active = well fitted curve in the direction sought with a large enough effect in the repeat runs; an effect the other way counts as inactive or inconclusive;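 note: HepG2 cells with an ARE-driven luciferase reporter; % of control where 0% means no effect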). The conditions noted are these: ARE-luc HepG2, Nrf2 luciferase reporter, 16 h; series mostly up to 92.4 µM. In outline:
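Attachment 6 hr at 37 C, then compound versus DMSO vehicle for 16 hr in ARE-luc HepG2 cells (1% dialyzed FBS); luminescence recorded 30 min after ONE-Glo addition at room temperature.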

Test [19] is described as follows: Cell Viability - H-4-II-E (AID 543; active = well fitted curve in the direction sought with a large enough effect; an effect the other way counts as inactive or inconclusive;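 note: cells exposed to compound for 40 hours; % is set by controls: 0 for no effect and ±100 for the full control effect; nearly all actives have a fitted effect of over 35% in size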). Particulars: H-4-II-E rat hepatoma viability; series mostly up to 92.2 µM. In outline:
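Here, cytotoxicity is measured in the rat hepatoma line H-4-II-E as loss of intracellular ATP after 40 hr compound treatment, detected by luciferase luminescence.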

For test [20], the target named is Glucocorticoid receptor (Homo sapiens) (UniProt P04150). Kind of test: qHTS assay for small molecule antagonists of glucocorticoid receptor signaling (AID 588533; active = well fitted inhibition curve with a large enough effect in the signal ratio, with a control signal flat, not every such curve was filed as active; the % refers to the signal ratio; note: % is set by controls: 0 for no effect and ±100 for the full control effect). The conditions noted are these: HeLa MMTV-bla, GRE beta-lactamase ratio, antagonist mode, 18 h; series mostly up to 76.8 µM. In outline:
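Antagonist-mode qHTS: compound titrations added to GRE-bla HeLa cells, then dexamethasone 2 nM final; 18 h, 37 C. CCF4 FRET fluorescence normalized to dexamethasone and DMSO; IC50 from Hill fit.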

Each structure is given as a SMILES string. “And” between values parts separate entries of the source, which are not always exact repeats. Equal values may be shown once. Results filed as inconclusive are left out. The source made the active and inactive calls. Unless noted, calls come from the whole dose curve.

Vitamin D3 receptor (Homo sapiens), sequence (P11473 whole entry, looked up): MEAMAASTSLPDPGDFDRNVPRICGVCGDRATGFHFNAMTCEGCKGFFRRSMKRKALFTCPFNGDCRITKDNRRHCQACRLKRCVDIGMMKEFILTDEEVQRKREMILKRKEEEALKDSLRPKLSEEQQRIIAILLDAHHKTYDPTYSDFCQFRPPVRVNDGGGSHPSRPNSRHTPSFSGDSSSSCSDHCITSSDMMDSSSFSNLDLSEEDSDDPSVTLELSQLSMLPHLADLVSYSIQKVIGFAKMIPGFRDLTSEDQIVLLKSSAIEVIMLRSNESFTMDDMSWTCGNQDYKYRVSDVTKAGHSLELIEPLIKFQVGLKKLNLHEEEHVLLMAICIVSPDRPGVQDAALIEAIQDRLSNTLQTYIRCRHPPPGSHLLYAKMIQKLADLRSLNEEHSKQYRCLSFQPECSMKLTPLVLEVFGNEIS
Estrogen receptor (Homo sapiens), sequence (P03372 whole entry, looked up): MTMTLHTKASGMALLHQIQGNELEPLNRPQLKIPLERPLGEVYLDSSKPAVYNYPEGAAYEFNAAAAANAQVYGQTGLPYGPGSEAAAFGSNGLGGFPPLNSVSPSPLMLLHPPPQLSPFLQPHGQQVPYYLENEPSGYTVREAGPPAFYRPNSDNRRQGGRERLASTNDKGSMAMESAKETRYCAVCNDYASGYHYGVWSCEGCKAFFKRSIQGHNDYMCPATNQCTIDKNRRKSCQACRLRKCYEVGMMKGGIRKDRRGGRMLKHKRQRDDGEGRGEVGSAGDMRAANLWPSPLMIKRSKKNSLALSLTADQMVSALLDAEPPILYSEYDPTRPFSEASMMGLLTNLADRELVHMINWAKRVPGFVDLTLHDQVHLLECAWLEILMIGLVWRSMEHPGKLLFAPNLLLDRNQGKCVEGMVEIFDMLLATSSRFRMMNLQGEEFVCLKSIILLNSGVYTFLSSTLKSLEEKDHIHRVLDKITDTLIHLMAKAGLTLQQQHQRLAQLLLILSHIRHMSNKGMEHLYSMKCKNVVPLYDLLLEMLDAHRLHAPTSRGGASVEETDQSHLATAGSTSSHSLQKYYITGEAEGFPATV
Peroxisome proliferator-activated receptor gamma (Homo sapiens), sequence (P37231 whole entry, looked up): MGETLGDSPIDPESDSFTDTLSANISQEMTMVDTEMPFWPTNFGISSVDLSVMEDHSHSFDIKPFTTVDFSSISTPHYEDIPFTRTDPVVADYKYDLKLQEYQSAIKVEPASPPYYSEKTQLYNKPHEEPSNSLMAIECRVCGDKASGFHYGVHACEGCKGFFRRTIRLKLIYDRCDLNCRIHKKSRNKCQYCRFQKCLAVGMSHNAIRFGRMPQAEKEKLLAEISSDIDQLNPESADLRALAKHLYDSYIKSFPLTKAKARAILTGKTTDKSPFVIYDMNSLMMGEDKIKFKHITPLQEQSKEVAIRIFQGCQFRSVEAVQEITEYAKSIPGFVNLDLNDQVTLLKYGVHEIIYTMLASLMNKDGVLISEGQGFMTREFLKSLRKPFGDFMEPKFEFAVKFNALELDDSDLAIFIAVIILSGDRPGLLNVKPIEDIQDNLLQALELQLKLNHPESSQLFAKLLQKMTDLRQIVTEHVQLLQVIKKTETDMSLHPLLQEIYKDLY

With `CC(C)[C@]12CC(=O)[C@H](C)[C@H]1C2`, in test [1], the Potency is > 92 µM (inactive). For the same compound, the outcome in test [2], in [3], in [5] and in test [7] was inactive. Moreover, the max response in test [4] was 17.2% and -10.4%. The Potency result in test [6], in test [9], in [11] and in [12] was “inactive” throughout. Besides, the activity change % (negative = inhibition) in [8] was -3.76% (inactive) and 6.48% (inactive). Also, the activation in test [10] is -0.354% (inactive) and -5.97% (inactive).

For `Cc1cccc(C)c1N`, the Potency in test [1] is > 92 µM (inactive). Also, the Potency entry in test [13], in [14], in test [15], in test [9], in test [11] and in [17] was “inactive” each time. Moreover, in test [12], the Potency result was “inactive”. The outcome in test [2], in test [3] and in [5] was inactive. Further, the values for the activation in test [16] and in test [10] were 0.219% (inactive) and -1.09% (inactive), respectively. For the same compound, the max response in [4] was 17.3%.

For `O=[N+]([O-])c1cccc(O)c1`, in test [1], the Potency is > 92 µM (inactive). Besides, the Potency result in test [13], in test [12] and in test [18] was “inactive” in each case. Also, the outcome in [2], in test [3] and in test [7] was inactive. The activity change % (negative = inhibition) in [8] was 6.02% (inactive). In addition, the activation in test [10] was -0.57% (inactive).

Regarding `Clc1cc(Cl)c(Cl)c(Cl)c1`, the Potency in [1] was > 92 µM (inactive). For the same compound, the Potency entry in test [19], in test [15], in [11], in test [17] and in [18] was “inactive” in each case. The compound was called inactive in test [2], in test [3] and in [7]. The activation in test [16] was 16.9% (inactive); in [10] it was -0.964% (inactive). The activity change % (negative = inhibition) in test [8] was -16.6% (inactive).

`Oc1cc(Cl)ccc1Cl`: the Potency in [1] was > 92 µM (inactive). In addition, the result in [2], in test [20] and in test [5] was inactive. Besides, the activation was 0.0862% (inactive) and 2.52% (inactive) in test [16]; -0.753% (inactive) and -0.792% (inactive) in test [10]. Also, in [4], the max response was 32.2% and -9.59%. For the same compound, the Potency result in [6], in test [9] and in test [12] was “inactive” each time. Also, the activity change % (negative = inhibition) in [8] is -3.5% (inactive).

The values are drawn from PubChem BioAssay (NCATS).
